Experiment in all cases: yeast three-hybrid, YBZ-1, SC-Leu-His + 0.5 mM 3-AT, 4 days
Common to all, as to conditions: tags: N-Gal4 AD-HA kept; label: inside an RPR1-promoter hybrid RNA with tandem MS2 sites; ssRNA

Assay [1] has as its target PUM1 PUF domain R5-SAT (Homo sapiens, UniProt Q14671 828-1176, C1007S;R1008A;Q1011T). A digest of the protocol: (§1)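 The interaction score is the log change in how often each variant appears, from input to selection. Frequencies came from PCR-amplified, Illumina-sequenced repeat regions of Pumilio-1 PUF domain libraries grown in strain YBZ-1 (LexA–MS2 coat fusion, HIS3 reporter) alongside matching RNA elements. Input plates were SC-Leu and selection plates were SC-Leu-His + 0.5 mM 3-AT, each for four days, and the log2 calculation used a pseudocount of 1 where a variant was absent.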

Assay [2] deals with PUM1 PUF domain R4-PHM (Homo sapiens, UniProt Q14671 828-1176, N971P;Q975M). In a few lines: as §1
For assay [3], the target named is PUM1 PUF domain R5-SFS (Homo sapiens, UniProt Q14671 828-1176, C1007S;R1008F;Q1011S). A digest of the protocol:
as §1

The target of assay [4] is PUM1 PUF domain R1-RYL (Homo sapiens, UniProt Q14671 828-1176, S863R;R864Y;Q867L). In a few lines:
as §1

The target in assay [5] is PUM1 PUF domain R8-RWR (Homo sapiens, UniProt Q14671 828-1176, N1122R;Y1123W;Q1126R). In a few lines:
as §1

Assay [6] deals with T1, PUM1 PUF domain R6-RYA (Homo sapiens, UniProt Q14671 828-1176, N1043R;Q1047A).
T1 sequence: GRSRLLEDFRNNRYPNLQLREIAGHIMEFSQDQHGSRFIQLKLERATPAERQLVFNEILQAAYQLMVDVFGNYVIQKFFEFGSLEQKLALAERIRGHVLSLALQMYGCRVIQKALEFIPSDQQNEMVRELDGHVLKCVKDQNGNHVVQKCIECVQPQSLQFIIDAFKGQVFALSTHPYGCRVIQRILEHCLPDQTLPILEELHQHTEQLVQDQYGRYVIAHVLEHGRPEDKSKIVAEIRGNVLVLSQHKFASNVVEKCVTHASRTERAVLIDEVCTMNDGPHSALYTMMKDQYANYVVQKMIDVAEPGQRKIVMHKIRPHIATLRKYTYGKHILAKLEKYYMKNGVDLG
In a few lines:
as §1

Assay [7] addresses PUM1 PUF domain R5-LFQ (Homo sapiens, UniProt Q14671 828-1176, C1007L;R1008F). A digest of the protocol: as §1
For assay [8], the target named is PUM1 PUF domain R7-KYK (Homo sapiens, UniProt Q14671 828-1176, S1079K;N1080Y;E1083K). In a few lines:
as §1

In assay [9] the target is T2, PUM1 PUF domain R6-SYM (Homo sapiens, UniProt Q14671 828-1176, N1043S;Q1047M).
T2 sequence: T1 sequence with R216S, A220M
In a few lines: as §1

Assay [10] deals with PUM1 PUF domain R4-SRC (Homo sapiens, UniProt Q14671 828-1176, N971S;H972R;Q975C). In a few lines: as §1

Substitutions are numbered along the chain they refer to.

Sequence of PUM1 PUF domain R7-KYK (Q14671 828-1176 S1079K/N1080Y/E1083K): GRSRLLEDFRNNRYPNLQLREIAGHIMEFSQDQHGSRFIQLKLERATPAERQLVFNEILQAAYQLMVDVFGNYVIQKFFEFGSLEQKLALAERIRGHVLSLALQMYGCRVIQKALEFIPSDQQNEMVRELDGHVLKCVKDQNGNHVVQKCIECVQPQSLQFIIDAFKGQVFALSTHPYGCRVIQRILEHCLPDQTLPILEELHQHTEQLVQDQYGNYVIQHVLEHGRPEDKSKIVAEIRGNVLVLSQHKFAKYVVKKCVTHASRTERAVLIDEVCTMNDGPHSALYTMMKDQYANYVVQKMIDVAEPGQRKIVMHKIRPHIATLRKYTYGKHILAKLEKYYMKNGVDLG

Consider “GGCUAGAACUAGUGGAUCCCCCGGCGCCCGGCGGCUCGAGCCCGGGUAAGUGUGAAUAGUCUGCAUGCCGCCGGGCGCCAUGCCUGCAGGUCGACUCUAGAAAACAUG”, for which the binding signal in [1] is 2.75 log2 enrichment (interaction score). Take “GGCUAGAACUAGUGGAUCCCCCGGCGCCCGGCGGCUCGAGCCCGGGUAAGUGUAUAUAGUCUGCAUGCCGCCGGGCGCCAUGCCUGCAGGUCGACUCUAGAAAACAUG”: the binding signal in assay [2] was 5.12 log2 enrichment (interaction score). Take “GGCUAGAACUAGUGGAUCCCCCGGCGCCCGGCGGCUCGAGCCCGGGUAAGUGUCAAUAGUCUGCAUGCCGCCGGGCGCCAUGCCUGCAGGUCGACUCUAGAAAACAUG”: in assay [3], the binding signal was 3.78 log2 enrichment (interaction score). As to “GGCUAGAACUAGUGGAUCCCCCGGCGCCCGGCGGCUCGAGCCCGGGUAAGUGUAAAUCGUCUGCAUGCCGCCGGGCGCCAUGCCUGCAGGUCGACUCUAGAAAACAUG”, in assay [4], the binding signal was 2.26 log2 enrichment (interaction score). Turning to “GGCUAGAACUAGUGGAUCCCCCGGCGCCCGGCGGCUCGAGCCCGGGUAAGCGUAAAUAGUCUGCAUGCCGCCGGGCGCCAUGCCUGCAGGUCGACUCUAGAAAACAUG”, the binding signal in assay [5] is 7 log2 enrichment (interaction score). As to “GGCUAGAACUAGUGGAUCCCCCGGCGCCCGGCGGCUCGAGCCCGGGUAAGUGUAAAUAGUCUGCAUGCCGCCGGGCGCCAUGCCUGCAGGUCGACUCUAGAAAACAUG”, the binding signal in [2] was 4.14 log2 enrichment (interaction score); in assay [6] it was 3.02 log2 enrichment (interaction score); in [7] it was 2.45 log2 enrichment (interaction score); in assay [8], 2.18 log2 enrichment (interaction score); in [9], 2.79 log2 enrichment (interaction score); in assay [10], 4.65 log2 enrichment (interaction score). Further, the binding signal in assay [5] was 6.58 log2 enrichment (interaction score). “GGCUAGAACUAGUGGAUCCCCCGGCGCCCGGCGGCUCGAGCCCGGGUAAGUAUAAAUAGUCUGCAUGCCGCCGGGCGCCAUGCCUGCAGGUCGACUCUAGAAAACAUG”: in assay [8], the binding signal is 4.11 log2 enrichment (interaction score). For “GGCUAGAACUAGUGGAUCCCCCGGCGCCCGGCGGCUCGAGCCCGGGUAAGUCUAAAUAGUCUGCAUGCCGCCGGGCGCCAUGCCUGCAGGUCGACUCUAGAAAACAUG”, the binding signal in assay [8] is 5.83 log2 enrichment (interaction score). Take “GGCUAGAACUAGUGGAUCCCCCGGCGCCCGGCGGCUCGAGCCCGGGUAAGUGUAAAUUGUCUGCAUGCCGCCGGGCGCCAUGCCUGCAGGUCGACUCUAGAAAACAUG”: in assay [4], the binding signal is 2.71 log2 enrichment (interaction score).

The values above are taken from paper PMC8384837, “Expanding the binding specificity for RNA recognition by a PUF domain”.
